Experimental data reported in PubChem BioAssay (NCATS).
Where “and” joins values, the source holds several entries; their conditions need not be identical. Identical values can stand only once. Inconclusive results are not listed. Calls of active or inactive are those of the source. Calls come from the whole dose curve; as a rule, active = well fitted inhibition curve with a large enough effect; inconclusive = small, poorly fitted or top-dose-only effect; inactive = flat fitted curve, though single readings scatter.

What was measured:
[1] = system: CRL-7250; assay: Cytotoxic Profiling of Annotated Libraries Using Quantitative High-Throughput Screening (AID 1296008); conditions: Five cell lines viability, CellTiter-Glo ATP luminescence, 48-72 h; max response: hits give low values; for max response: % is set by controls: 0 for no effect and ±100 for the full control effect
Procedure, shortened: (§1)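 Cytotoxicity was measured as CellTiter-Glo ATP luminescence, read after 10 min at room temperature. Compound treatment of the cells lasted 48 or 72 hr at 37 degrees Celsius in a qHTS format.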

[2] = system: HaCat; assay: as above; conditions: Five cell lines viability, CellTiter-Glo ATP luminescence, 48-72 h; max response: hits give low values
Procedure, shortened: as §1

[3] = system: NIH3T3; assay: as above; conditions: Five cell lines viability, CellTiter-Glo ATP luminescence, 48-72 h; max response: hits give low values
Procedure, shortened: as §1

[4] = system: MKL-2; assay: qHTS assay to identify novel small-molecules to repurpose for Merkel cell carcinoma treatment (AID 1296009); conditions: MCC and control cell lines, CellTiter-Glo viability, 72 h; series mostly up to 46 µM
Procedure, shortened: (§2)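 Cell viability, measured as CellTiter-Glo luminescence, was normalized between DMSO and no-cell wells. The cells had been exposed to 8- or 11-point compound dilutions for 72 hr at 37 degree celsius.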

[5] = system: MCC-13; assay: as above; conditions: MCC and control cell lines, CellTiter-Glo viability, 72 h; series mostly up to 46 µM
Procedure, shortened: as §2

[6] = system: HEK293; assay: Cytotoxic Profiling of Annotated Libraries Using Quantitative High-Throughput Screening (AID 1296008); conditions: Five cell lines viability, CellTiter-Glo ATP luminescence, 48-72 h; max response: hits give low values; for max response: % is set by controls: 0 for no effect and ±100 for the full control effect
Procedure, shortened: as §1

[7] = system: KB-3-1; assay: as above; conditions: Five cell lines viability, CellTiter-Glo ATP luminescence, 48-72 h; max response: hits give low values
Procedure, shortened: as §1

[8] = system: MKL-1; assay: qHTS assay to identify novel small-molecules to repurpose for Merkel cell carcinoma treatment (AID 1296009); conditions: MCC and control cell lines, CellTiter-Glo viability, 72 h; series mostly up to 46 µM
Procedure, shortened: as §2

[9] = system: MCC-26; assay: as above; conditions: MCC and control cell lines, CellTiter-Glo viability, 72 h; series mostly up to 46 µM
Procedure, shortened: as §2

[10] = system: PC15; assay: qHTS profiling for inhibitors of Plasmodium falciparum proliferation (AID 504749); conditions: P. falciparum in erythrocytes, SYBR Green DNA, 72 h; series mostly up to 28.7 µM
Procedure, shortened: (§3)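 SYBR Green fluorescence of parasite DNA, read after lysis and overnight dark incubation, measured growth over 72 h in erythrocyte culture at 0.3% parasitemia and 2.5% hematocrit. Data normalised to DMSO and 0.29 uM artemisinin, with plate-drift correction.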

[11] = system: PC26; assay: as above; conditions: P. falciparum in erythrocytes, SYBR Green DNA, 72 h; series mostly up to 28.7 µM
Procedure, shortened: as §3

[12] = system: PC49; assay: as above; conditions: P. falciparum in erythrocytes, SYBR Green DNA, 72 h; series mostly up to 28.7 µM
Procedure, shortened: as §3

[13] = system: SC27B; assay: as above; conditions: P. falciparum in erythrocytes, SYBR Green DNA, 72 h; series mostly up to 28.7 µM
Procedure, shortened: as §3

[14] = system: TAB109; assay: as above; conditions: P. falciparum in erythrocytes, SYBR Green DNA, 72 h; series mostly up to 28.7 µM
Procedure, shortened: as §3

[15] = system: TAB113; assay: as above; conditions: P. falciparum in erythrocytes, SYBR Green DNA, 72 h; series mostly up to 28.7 µM
Procedure, shortened: as §3

[16] = system: TAB165; assay: as above; conditions: P. falciparum in erythrocytes, SYBR Green DNA, 72 h; series mostly up to 28.7 µM
Procedure, shortened: as §3

[17] = system: W2; assay: as above; conditions: P. falciparum in erythrocytes, SYBR Green DNA, 72 h; series mostly up to 28.7 µM
Procedure, shortened: as §3

[18] = system: HACAT; assay: qHTS assay to identify novel small-molecules to repurpose for Merkel cell carcinoma treatment (AID 1296009); conditions: MCC and control cell lines, CellTiter-Glo viability, 72 h; series mostly up to 44.8 µM
Procedure, shortened: as §2
Note: nearly all actives have a fitted effect of over 60% in size.
Potency is the fitted concentration of half-maximal effect.

Cc1cnc(Nc2ccc(F)cc2Cl)nc1-c1c[nH]c(C(=O)N[C@H](CO)c2cccc(Cl)c2)c1
active: Potency [1] 18.7 µM and 20.6 µM | Potency [3] 10.5 µM | Potency [4] 14.8 µM
inactive: max response [2] -129%

COc1cc2c(Oc3ccc4[nH]c(C)cc4c3F)ncnc2cc1OCCCN1CCCC1
active: Potency [1] 8.2 µM | Potency [2] 8.33 µM and 7.31 µM | Potency [3] 1.87 µM and 2.06 µM
inactive: Potency [5]

C[C@]1(CO)CN(c2cc(C(=O)Nc3ccc4c(c3)-c3c(c(C(N)=O)nn3-c3ccc(F)cc3)CC4)c(Cl)cn2)C[C@@]1(C)CO
active: Potency [6] 4.69 µM and 9.2 µM | Potency [2] 13.2 µM
inactive: max response [7] -15.8% | max response [3] -26%

CNC(=O)c1cc(Oc2ccc(NC(=O)Nc3cc(C(C)(C)C)nn3-c3ccc4ncccc4c3)c(F)c2)ccn1
inactive: Potency [5] | Potency [8] | Potency [4]
active: Potency [1] 13.2 µM and 18.4 µM | Potency [2] 7.31 µM | Potency [7] 9.35 µM and 5.17 µM | Potency [3] 2.96 µM

Nc1ccccc1NC(=O)c1ccc(CNC(=O)OCc2cccnc2)cc1
active: Potency [1] 9.2 µM | Potency [2] 13.2 µM and 5.17 µM | Potency [7] 9.35 µM and 7.31 µM | Potency [8] 2.35 µM | Potency [4] 0.296 µM

Cc1ccc(C(=O)Nc2cccc(C(F)(F)F)c2)cc1-c1ccc2nc(NCCN3CCOCC3)ncc2c1
inactive: Potency [4]
active: Potency [1] 4.18 µM and 7.31 µM | Potency [2] 6.51 µM | Potency [7] 16.6 µM | Potency [3] 10.5 µM and 18.4 µM | Potency [5] 11.8 µM | Potency [9] 18.7 µM

CCOC(=O)C1=C(C)NC2=C(C(=O)CC(C)(C)C2)C1c1ccc(-c2ccccc2)cc1 (configuration not stated)
active: Potency [1] 26.4 µM and 10.3 µM | Potency [2] 7.31 µM | Potency [3] 20.9 µM and 5.8 µM | Potency [4] 2.35 µM
inactive: outcome [7] | Potency [5]

NCC(=O)Nc1ccc(-n2nc(C(F)(F)F)cc2-c2ccc3c(ccc4ccccc43)c2)cc1
active: Potency [7] 26.4 µM and 23.1 µM
inactive: max response [1] -6.6% | max response [2] -18.9% | max response [3] -0.49% | Potency [5] | Potency [9] | Potency [8] | Potency [4]

C[C@@H](Oc1cc(-c2cnn(C3CCNCC3)c2)cnc1N)c1c(Cl)ccc(F)c1Cl
active: Potency [1] 11.8 µM and 20.6 µM and 23.1 µM | Potency [2] 13 µM and 10.3 µM | Potency [7] 6.51 µM | Potency [3] 3.72 µM and 2.91 µM and 5.17 µM | Potency [8] 13.2 µM
inactive: Potency [5]

CNc1nccc(-c2cccnc2Oc2cc(C(=O)Nc3cccc(C(F)(F)F)c3)ccc2C)n1
active: Potency [1] 7.31 µM | Potency [3] 18.4 µM
inactive: outcome [7] | Potency [8] | Potency [4]

CC(C)c1ccccc1Cc1cc(C(=O)Nc2ccc(S(=O)(=O)c3ccccc3C(C)(C)C)cc2)c(O)c(O)c1O
inactive: Potency [9] | Potency [4]
active: Potency [7] 8.33 µM | Potency [8] 26.4 µM

COC(=O)C1=C(C)NC(C)=C(C(=O)OCCN2CCN(C(c3ccccc3)c3ccccc3)CC2)C1c1cccc([N+](=O)[O-])c1 (configuration not stated)
inactive: max response [7] -4.82% | Potency [9]
active: Potency [10] 10 µM | Potency [11] 1.9 µM | Potency [12] 5.01 µM | Potency [13] 2.24 µM | Potency [14] 3.55 µM | Potency [15] 2 µM | Potency [16] 2.24 µM | Potency [17] 1.35 µM | Potency [6] 11.9 µM

COCCn1c2c([n+](Cc3cnccn3)c1C)C(=O)c1ccccc1C2=O
active: Potency [6] 0.0166 µM | Potency [2] 0.0743 µM | Potency [7] 0.0148 µM | Potency [3] 16.6 µM | Potency [5] 0.59 µM | Potency [9] 0.296 µM | Potency [8] 0.0023 µM

Cn1cncc1[C@@](N)(c1ccc(Cl)cc1)c1ccc2c(c1)c(-c1cccc(Cl)c1)cc(=O)n2C
inactive: Potency [9]
active: Potency [6] 0.148 µM | Potency [7] 14.8 µM | Potency [8] 4.69 µM | Potency [4] 3.72 µM

CN(c1ncccc1CNc1nc(Nc2ccc3c(c2)CC(=O)N3)ncc1C(F)(F)F)S(C)(=O)=O
active: Potency [2] 16.6 µM | Potency [7] 7.43 µM | Potency [8] 9.35 µM

COc1c(N2C[C@@H]3CCCN[C@H]3C2)c(F)cc2c(=O)c(C(=O)O)cn(C3CC3)c12
inactive: Potency [10] | Potency [11] | Potency [12] | Potency [13] | Potency [15] | Potency [16] | Potency [17]

C=CC(=O)Nc1cc2c(Nc3ccc(F)c(Cl)c3)ncnc2cc1OCCCN1CCOCC1
active: Potency [6] 7.5 µM | Potency [2] 0.0094 µM | Potency [3] 4.73 µM
inactive: outcome [7] | Potency [5] | Potency [9]

CCN1CCN(Cc2ccc(-c3cc4c(N[C@H](C)c5ccccc5)ncnc4[nH]3)cc2)CC1
inactive: max response [7] -20%
active: Potency [2] 1.48 µM | Potency [3] 16.6 µM | Potency [5] 4.18 µM | Potency [9] 0.743 µM | Potency [4] 0.0132 µM

CC(C)(O)CCc1ccc(OCc2cc(-c3cccc(OC(F)F)c3)c3ncccc3c2)cc1
inactive: outcome [2] | max response [3] 4.85% | Potency [18] | Potency [5] | Potency [9] | Potency [8] | Potency [4]
